# Results reported in PubChem BioAssay (EPA / NIEHS).
# Calls of active or inactive are those of the source. Rule for the calls: active = hit-call score of the fitted dose curve at least 0.9, where 1 is the maximum; inactive = score below 0.9.
# Read-out: not listed separately
# Assay: BSK_CASM3C_Proliferation: Cell Proliferation Assessment in the BioMAP Diversity Plus: CASM3C Assay (AID 2283047);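 note: sulforhodamine B total protein stain as relative cell number at 560 nm; sub-confluent cells exposed 48 h before staining; fitted both ways against DMSO so gain or loss of cell number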
# Conditions: primary human coronary artery smooth muscle cells
SMILES,outcome,AC50
CCCCCCCCCCC1CO1 (stereo unspecified),inactive,–
Cc1cccnc1,inactive,–
CC(C)CC(=O)CC(C)CC(C)C (stereo unspecified),–,32 µM (active)
CN(C)CCC(c1ccc(Cl)cc1)c1ccccn1 (stereo unspecified),inactive,–

# Read-out: Monokine induced gamma interferon (MIG), CXCL9 (gene 4283)
# Assay: BSK_CASM3C_MIG: BioMAP Diversity Plus: CASM3C Assay for Monokine induced gamma interferon (MIG) Biomarker Activity (AID 2283048);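 note: MIG protein level measured by ELISA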
# Conditions: primary human coronary artery smooth muscle cells; actives raise or lower the signal
SMILES,outcome,AC50
CCCCCCCCCCC1CO1 (stereo unspecified),inactive,–
Cc1cccnc1,inactive,–
CC(C)CC(=O)CC(C)CC(C)C (stereo unspecified),–,32.1 µM (active)
CN(C)CCC(c1ccc(Cl)cc1)c1ccccn1 (stereo unspecified),inactive,–

# Read-out: serum amyloid A (SAA), SAA1 (gene 6288)
# Assay: BSK_CASM3C_SAA: BioMAP Diversity Plus: CASM3C Assay for serum amyloid A (SAA) Biomarker Activity (AID 2283049);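 note: SAA protein level quantified by ELISA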
# Conditions: primary human coronary artery smooth muscle cells; actives raise or lower the signal
row,SMILES,outcome
1,CCCCCCCCCCC1CO1 (stereo unspecified),inactive
2,Cc1cccnc1,inactive
3,CC(C)CC(=O)CC(C)CC(C)C (stereo unspecified),inactive
4,CN(C)CCC(c1ccc(Cl)cc1)c1ccccn1 (stereo unspecified),inactive

# Read-out: not listed separately
# Assay: BSK_CASM3C_SRB: Viability Assessment in the BioMAP Diversity Plus: CASM3C Assay (AID 2283050);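 note: total protein by SRB staining as cytotoxicity measure in parallel cultures; cells exposed to compound for 24 h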
# Conditions: primary human coronary artery smooth muscle cells
SMILES,AC50,outcome
CCCCCCCCCCC1CO1 (stereo unspecified),31.6 µM (active),–
Cc1cccnc1,–,inactive
CC(C)CC(=O)CC(C)CC(C)C (stereo unspecified),31.6 µM (active),–
CN(C)CCC(c1ccc(Cl)cc1)c1ccccn1 (stereo unspecified),–,inactive
